Assay outcomes: PubChem, National Center for Advancing Translational Sciences (NCATS)
Most compounds without a hit are left out; they make up all but 19% or so of the library.
TDP1 cell CPT: DT40-hTDP1 cell growth loss with CPT | chicken DT40 Tdp1-/-;hTDP1 cells + 20 nM CPT, ATP luminescence, 48 h | Potency, µM (highest dose often 46.2 µM), for inactives: at the highest dose activity change, negative = growth inhibition, actives largely listed as inhibitors | 420,000 tested, 12% active | AID 686979; also: potency is read from the fitted curve at half-maximal effect; nearly all actives have a fitted effect of over 55% in size
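Chicken DT40 Tdp1-/- cells stably complemented with human TDP1 were seeded at 400 cells/well in medium containing 20 nM camptothecin, exposed to pin-transferred compounds, and grown at 37 °C for at least 48 hr. Viability was read as ATP luminescence.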
IL-1B inflam inh: blocks inflammasome-driven IL-1 beta release; THP-1 LPS/ATP IL-1B secretion, AlphaLISA, 16 h; stronger effect = lower value; activity change, % at 57.5 µM; 360,000 tested, 4.7% active; AID 743279; in the data active = activity change below about -50%; inconclusive = mostly about -30% to -49%
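THP-1 cells pretreated 1 hr with compounds (up to 57.5 uM final), then stimulated with LPS (250 ng/mL final) plus ATP (1.25 mM final); secreted IL-1B measured by AlphaLISA after 16 hr, decreased signal indicating inhibition.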
HT1080-NT tox: kills 2HG-producing HT-1080-NT fibrosarcoma cells; HT-1080-NT fibrosarcoma viability, CellTiter-Glo ATP luminescence, 48 h; Potency, µM (highest dose often 46.1 µM), inactives show at the top dose activity, negative = less viability, actives largely listed as cytotoxic; 360,000 tested, 1.6% active;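 also: NT is the 2HG producing partner of a matched IDH1 knockdown line; potency is read from the fitted curve at half-maximal effect; 0% = DMSO-treated cells and -100% = media-only wells without cells; nearly all actives have a fitted effect of over 55% in size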
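Viability of the 2HG-overproducing fibrosarcoma line after 48 hours of compound exposure at 37 degrees C was determined by luminescence with CellTiter-Glo, and concentration-effect curves were then fitted and categorized.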
HT1080 IDH1KD tx: toxicity to HT-1080 IDH1 knockdown cells (counter line). HT-1080 IDH1 knockdown viability, ATP luminescence, 48 h. AID 686971. 360,000 tested, 2% active. Potency, µM (top dose mostly 46.1 µM), without a hit: at the highest dose activity, negative = toxicity, actives largely listed as cytotoxic;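 also: potency is read from the fitted curve at half-maximal effect; 0% = DMSO wells and -100% = cell-free medium wells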
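Assay cells: HT-1080 with IDH1 knockdown, 750 per well, RPMI/5% FBS. Exposure: 48 h at 37 °C following 2 h pre-incubation. Read: CellTiter-Glo luminescence; fitted concentration-response, curve class assigned.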
DT40 TDP1 no CPT: qHTS for Inhibitors of human tyrosyl-DNA phosphodiesterase 1 (TDP1): qHTS in cells in absence of CPT. 420,000 tested, 15% active. Potency, µM (titrated, usually from 46.2 µM), for the others: at the highest dose activity change, negative = growth inhibition, most hits filed as inhibitors. DT40 Tdp1-/- hTDP1 cells, no CPT, ATP luminescence, 48 h; also: potency is read from the fitted curve at half-maximal effect; nearly all actives have a fitted effect of over 55% in size
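Growth of hTDP1-complemented DT40 Tdp1-knockout cells is measured by ATP luminescence after at least 48 hr compound exposure at 37 °C, with DMSO substituting for the 20 nM CPT used in the parallel screen.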
An asterisk follows results filed as active; i = inactive; ? = inconclusive; nt = no result shown; [ ] = remark or other dose. Unless noted, calls follow the shape of the dose curve; as a rule, active = well fitted curve in the direction sought with a large enough effect; inconclusive = small, poorly fitted or top-dose-only effect, or another doubt; inactive = no such curve, though single readings can be large; an effect the other way counts as inactive or inconclusive. Unless noted, % is scaled to controls: 0 for no effect and ±100 for the full control effect.

SMILES	TDP1 cell CPT	IL-1B inflam inh	HT1080-NT tox	HT1080 IDH1KD tx	DT40 TDP1 no CPT
COCCCN(C(=O)c1ccco1)c1nc(-c2ccc(OC)cc2)cs1	16µM*	-16	-11%	-21%	21µM*
COc1ccc(C(C(=O)NC2CCCC2)N(C(=O)c2snc(C(N)=O)c2N)c2ccccc2OC)cc1OC (stereo not given)	-28%	-9	12%	7%	-9%
Cc1cc(OI)c(C(C)C)cc1-c1cc(C(C)C)c(OI)cc1C	?	nt	nt	nt	-13%
CC(O)(c1cccc(F)c1)c1nc(-c2cccc(F)c2)cs1 (stereo not given)	?	-30	?	?	?
O=C(c1ccc(Br)s1)N1CCN(C/C=C/c2ccccc2)CC1	?	-8	-2%	-25%	?
O=C(COc1ccccc1)Nc1cccc(-c2cn3cccnc3n2)c1	21µM*	i	8%	11%	?
C=CCn1c(O)c(N=Nc2ccccc2C)c2ccccc21	18µM*	6	-8%	-11%	?
O=c1c2cc(Cl)ccc2[nH]c(=S)n1Cc1ccco1	?	40	7.9µM*	11µM*	?
Nc1ncnc2c1ncn2[C@H]1C[C@H](O)[C@@H](CO)O1	6.5µM*	5	1%	2%	?
Cc1cccc(-n2c(O)c(C=Nc3ccccc3O)c3ccccc3c2=O)n1	-25%	?	-23%	-7%	?
O=C(NCCOc1nc(N2CCOCC2)nc(N2CCOCC2)n1)Nc1ccccc1	-26%	-29	-6%	-25%	?
CCOC(=O)c1nc(C)nc(Sc2n[nH]c(-c3cc(C(F)(F)F)cc(C(F)(F)F)c3)n2)c1C	?	-2	-9%	-1%	?
CCOC(=O)c1cnc(-n2nc(C)cc2C)nc1NCCc1ccccc1	6.5µM*	18	11%	5%	5.2µM*
Cc1ccccc1CNS(=O)(=O)c1c(C(=O)N2CCCCC2)c(C)n(C)c1C	9%	-9	2%	7%	11%
COc1ccc(CN2C(=NC(=O)CCc3ccccc3)SC3CS(=O)(=O)CC32)cc1 (stereo not given)	5%	22	19%	19%	-10%
COc1ccc(-c2noc(-c3ccccc3-c3ccccc3)n2)cc1OC	?	19	-3%	-3%	26µM*
CCc1ccc(CNC(=O)c2nn(C)c3c2CS(=O)(=O)c2ccccc2-3)cc1	?	-18	?	-14%	?
CN1CCN(CCCNC(=O)c2cnn(-c3ccccc3)c2C2CCN(C(=O)OC(C)(C)C)CC2)CC1	-13%	nt	nt	nt	-5%
CC(C)(C)C1CCc2nc(NC(=O)Cc3ccc(Cl)cc3)sc2C1 (stereo not given)	6.5µM*	nt	nt	nt	7.3µM*
FC(F)(F)c1nc2nc(Cl)c(Cl)nc2n1CCCN1CCOCC1	-14%	-26	-9%	-4%	?
O=C(CCc1ccc(S(=O)(=O)NCc2ccccc2)cc1)N1CCN(Cc2ccc3c(c2)OCO3)CC1	32µM*	?	-3%	-6%	?
Cn1c(=O)c(C(=O)NC2CCCCCCC2)c(O)c2ccccc21	21µM*	6	5%	-2%	21µM*
C/C(=N\NC(=O)c1cc(-c2cccs2)nc2ccccc12)c1ccccn1	0.65µM*	190	?	?	0.73µM*
Cc1ccc(S(=O)(=O)N2C[C@@H]3[C@H]4CC[C@H](C4)[C@@H]3[C@@H](C)[C@@H]2c2ccn([Si](C(C)C)(C(C)C)C(C)C)c2)cc1	?	25	7%	9%	23µM*
CC(C)(C)c1nc(SCC(=O)NNC(=O)c2ccccc2)c2ccccc2n1	?	-91*	?	?	?
CC1=CCC2C(=O)N(c3cccc(C(=O)Nc4ccc(Cl)cc4)c3)C(=O)C2C1 (stereo not given)	-9%	-80*	-5%	-17%	0%
CCOc1ccc(NC(=O)c2nc(S(=O)(=O)Cc3ccc(F)cc3)ncc2Cl)cc1	0.5µM*	nt	nt	nt	0.4µM*
CC(C)C(NC(=O)c1ccccc1)C(=O)NCCc1ccccc1 (stereo not given)	6%	8	1%	5%	1%
